Reference: PubChem BioAssay (NCATS)
Inconclusive results are not listed. The source made the active and inactive calls. Unless noted, calls follow the shape of the dose curve; as a rule, active = well fitted curve in the direction sought with a large enough effect; inconclusive = small, poorly fitted or top-dose-only effect, or another doubt; inactive = no such curve, though single readings can be large; an effect the other way counts as inactive or inconclusive.

Assays:
[1] = qHTS for activators of dead-cell proteases activity screened against the NCATS CANVASS Library (AID 1347392);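 also: luminescence from protease leaking out of membrane-damaged cells cleaving impermeant substrate; 0% is about no effect; rising signal means more cytotoxicity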
Procedure, shortened: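 Compounds are pin-transferred onto attached HepG2 cells, giving 11 final concentrations. After 5 h at 37C, AAF-aminoluciferin reagent is added and luminescence is recorded at room temperature.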

[2] = qHTS for inhibitors of ER calcium dysfunction: SERCaMP assay screened against the NCATS CANVASS Library (AID 1347393);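 also: series mostly up to about 77 µM; % is scaled to controls: 0 for no effect and ±100 for the full control effect; lower secreted reporter signal means inhibitor of ER calcium depletion; nearly all actives have a fitted effect of over 40% in size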
Procedure, shortened: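 Thapsigargin-induced ER calcium depletion drives GLuc-SERCaMP secretion from SH-SY5Y cells; compounds given 16 h beforehand were scored by lowered coelenterazine luminescence after 4 h challenge.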

[3] = Vero-766 cells viability qHTS against the NCATS CANVASS Library: Counterscreen for Zika virus inhibition assay (AID 1347394); also: series mostly up to about 46 µM; % is scaled to controls: 0 for no effect and ±100 for the full control effect; nearly all actives have a fitted effect of over 60% in size
Procedure, shortened: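 Counterscreen for toxicity: Vero 766 cells exposed 72 h to an 11-point compound series, viability by CellTiter-Glo.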

[4] = qHTS for inhibitors of Wild type Zika virus screened against the NCATS CANVASS Library (AID 1347396);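 also: ATP luminescence of surviving cells so rescue from viral cell killing; series mostly up to about 46 µM; % is scaled to controls: 0 for no effect and ±100 for the full control effect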
Procedure, shortened: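 Vero 766 (African green monkey) cells, 1000 per well, attached overnight, then compounds were added in an 11-point series before wild-type Zika virus infection. After 72 h at 37C, cell viability was read as CellTiter Glo luminescence.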

[5] = Viability qHTS for inhibitors of the SERCaMP assay screened against the NCATS CANVASS Library (AID 1347400); also: series mostly up to about 92 µM; % is scaled to controls: 0 for no effect and ±100 for the full control effect; nearly all actives have a fitted effect of over 70% in size
Procedure, shortened: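 SH-SY5Y-GLuc SERCaMP MJH297-derived cells, 1000/well, plated 4 h, then exposed to compounds in an 11-point qHTS series for 48 h at 37C. Viability read as CellTiter-Glo luminescence.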

[6] = Redox Reaction Profiling qHTS: Assay Interference Panel against the NCATS CANVASS Library (AID 1347401);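 also: 100% = activation by 2 µM chloranil control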
Procedure, shortened: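 Cell-free redox surrogate: 5 uM resazurin + 200 uM DTT, 50 mM HEPES pH 7.3/50 mM NaCl; cpds pinned, 11-pt qHTS; Ex525/Em598 read t0 and t=15 min, dark.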

[7] = qHTS to identify inhibitors of the type 1 interferon - major histocompatibility complex class I in skeletal muscle: primary screen against the NCATS Pharmaceutical Collection (AID 1347407);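 also: luminescence of HiBiT knocked into endogenous HLA-B as interferon-induced MHC class I level; % is scaled to controls: 0 for no effect and ±100 for the full control effect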
Procedure, shortened: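 A qHTS format is used: 8-point, 1:5 compound series with 46 uM top final concentration, applied alongside 4 ng/ml IFN-beta to HLA-B*08:01-HiBiT knock-in myoblasts. Luminescence is measured after 24 h treatment.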

[8] = molecular target: Protein phosphatase 1D (Homo sapiens) (UniProt O15297); assay: RapidFire Mass Spectrometry qHTS Assay for Modulators of WT P53-Induced Phosphatase 1 (WIP1) (AID 1347424);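 also: amount of dephosphorylated VEPPL-S-QETFS peptide product formed by WIP1; series mostly up to about 63 µM; plate controls were DMSO wells for no effect and GSK830371 inhibitor control at 10 µM for full effect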
Chain of Protein phosphatase 1D (Homo sapiens) (O15297 whole entry, looked up): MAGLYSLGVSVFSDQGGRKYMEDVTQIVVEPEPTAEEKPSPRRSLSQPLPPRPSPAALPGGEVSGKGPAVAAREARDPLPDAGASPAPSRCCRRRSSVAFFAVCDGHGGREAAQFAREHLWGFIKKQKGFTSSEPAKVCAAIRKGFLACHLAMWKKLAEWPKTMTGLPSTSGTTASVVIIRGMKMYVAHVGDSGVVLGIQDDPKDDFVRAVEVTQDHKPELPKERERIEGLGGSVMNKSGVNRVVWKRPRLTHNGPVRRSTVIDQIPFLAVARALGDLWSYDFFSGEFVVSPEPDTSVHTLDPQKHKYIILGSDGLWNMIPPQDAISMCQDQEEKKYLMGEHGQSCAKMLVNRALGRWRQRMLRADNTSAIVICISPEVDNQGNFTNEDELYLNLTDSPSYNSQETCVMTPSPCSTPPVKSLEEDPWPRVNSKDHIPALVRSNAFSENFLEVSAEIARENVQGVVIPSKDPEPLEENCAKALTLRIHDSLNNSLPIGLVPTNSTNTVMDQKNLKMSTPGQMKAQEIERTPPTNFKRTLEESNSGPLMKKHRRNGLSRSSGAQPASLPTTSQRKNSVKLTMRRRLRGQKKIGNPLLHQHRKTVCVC
Procedure, shortened: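 10 nM WIP1 + cpd, 1 h RT; + 2 uM VEPPL-pS-QETFS, 5 min RT; stop 0.5% formic acid; labelled product standard 1 uM; RapidFire MS. Buffer 50 mM Tris pH 7.5, 30 mM MgCl2, 1 mM TCEP.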

[9] = molecular target: Protein phosphatase 1D (Homo sapiens) (UniProt O15297); assay: Rhodamine-PBP qHTS Assay for Modulators of WT P53-Induced Phosphatase 1 (WIP1) (AID 1347425); also: % of control where 0% means no effect
Procedure, shortened: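 WIP1 (5 nM final) was preincubated with compound for 1 hour at room temperature. It then dephosphorylated 10 uM VEPPL-pS-QETFS peptide in Tris-HCl pH 7.5 with 30 mM MgCl2. Released Pi was detected by 10 uM Rh-PBP fluorescence (ex 525/em 598 nm) read at 1-min intervals for 11 min, as delta f1 - f0.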

[10] = Primary qHTS for inhibitors of La Crosse Virus (LACV) - induced cell death in SH-SY5Y cells (AID 1508616);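 also: top concentration of the series differs between compounds; 0% = infected DMSO wells and 100% = uninfected DMSO wells; higher means more rescue of cells from virus-induced death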
Procedure, shortened: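 SH-SY5Y cells (6000/well) plated 24 h, then given compounds by pin transfer and LACV at 0.01 MOI for 6 days at 37C. Viability measured by ATPLite luminescence, normalized to infected DMSO and uninfected DMSO.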

[11] = molecular target: Calcium and integrin-binding protein 1 (Homo sapiens) (UniProt Q99828); assay: Primary qHTS for Identification of Calcium Integrin Binding Protein 1 (CIB1) Competitor (AID 1508620);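 also: GST tagged CIB1 binding a fluorescein labelled alphaIIb integrin peptide tracer; top concentration of the series differs between compounds; % is scaled to controls: 0 for no effect and ±100 for the full control effect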
Chain of Calcium and integrin-binding protein 1 (Homo sapiens) (Q99828 whole entry, looked up): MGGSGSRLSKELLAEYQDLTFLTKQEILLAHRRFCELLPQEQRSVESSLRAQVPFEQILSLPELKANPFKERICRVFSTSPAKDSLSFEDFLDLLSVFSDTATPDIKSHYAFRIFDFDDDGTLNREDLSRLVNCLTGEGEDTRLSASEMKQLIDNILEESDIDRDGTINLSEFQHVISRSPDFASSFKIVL
Procedure, shortened: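 CIB1-GST (1 uM final) and compound incubated 15 min at room temperature before adding FITC-alphaIIb peptide tracer (100 nM final). Competition for binding read by fluorescence polarization (ex 480, em 540) after another 15 min at room temperature.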

[12] = A High-Content qHTS Against Drug Library for the Identification of Small Molecules that Inhibit DYT1 Early Onset Primary Dystonia-Associated Cell Pathology (AID 1645839; calls by dose curve; also: series mostly up to about 46 µM)
Procedure, shortened: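 In this high-content image screen, delE TorsinA mislocalization in inducible Flp-In 293 cells is scored as %pathology, with cell count serving as the counterscreen. Compound exposure lasts 48 h under tetracycline induction in reduced-serum medium.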

[13] = molecular target: Cytochrome P450 2D6 (Homo sapiens) (UniProt P10635); assay: Cytochrome P450 family 2 subfamily D member 6 (CYP2D6) small molecule antagonists: luciferase biochemical (cell-free) qHTS assay (AID 1645840; active = well fitted curve in the direction sought with a large enough effect in the repeat runs; an effect the other way counts as inactive or inconclusive; also: nearly all actives have a fitted effect of over 55% in size; also: potency is read from the fitted curve at half-maximal effect)
Chain of Cytochrome P450 2D6 (Homo sapiens) (P10635 whole entry, looked up): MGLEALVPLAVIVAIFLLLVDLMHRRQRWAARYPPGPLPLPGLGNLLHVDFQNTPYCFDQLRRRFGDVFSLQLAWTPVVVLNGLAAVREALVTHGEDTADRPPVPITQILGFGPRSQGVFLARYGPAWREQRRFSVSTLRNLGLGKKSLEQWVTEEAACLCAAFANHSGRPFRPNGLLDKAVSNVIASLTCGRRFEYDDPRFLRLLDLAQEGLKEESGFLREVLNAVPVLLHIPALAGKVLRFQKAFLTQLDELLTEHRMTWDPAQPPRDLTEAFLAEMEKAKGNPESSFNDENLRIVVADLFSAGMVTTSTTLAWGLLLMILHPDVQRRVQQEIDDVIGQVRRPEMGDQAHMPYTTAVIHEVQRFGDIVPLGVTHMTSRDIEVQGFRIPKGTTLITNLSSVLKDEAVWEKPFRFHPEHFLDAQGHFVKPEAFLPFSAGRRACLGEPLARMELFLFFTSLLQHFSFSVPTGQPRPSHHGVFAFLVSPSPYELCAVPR
Procedure, shortened: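 P450-Glo luminescent screen: recombinant CYP2D6 enzyme–proluciferin substrate mix preincubated with compound 10 min at room temperature, then NADPH regeneration added for 1 h at room temperature. Detection reagent added for 20 min; luciferin light read as relative luminescence units.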

[14] = molecular target: Cytochrome P450 2C9 (Homo sapiens) (UniProt P11712); assay: Cytochrome P450 family 2 subfamily C member 9 (CYP2C9) small molecule antagonists: luciferase biochemical (cell-free) qHTS assay (AID 1645842; active = well fitted curve in the direction sought with a large enough effect in the repeat runs; an effect the other way counts as inactive or inconclusive; also: nearly all actives have a fitted effect of over 55% in size; also: potency is read from the fitted curve at half-maximal effect)
Chain of Cytochrome P450 2C9 (Homo sapiens) (P11712 whole entry, looked up): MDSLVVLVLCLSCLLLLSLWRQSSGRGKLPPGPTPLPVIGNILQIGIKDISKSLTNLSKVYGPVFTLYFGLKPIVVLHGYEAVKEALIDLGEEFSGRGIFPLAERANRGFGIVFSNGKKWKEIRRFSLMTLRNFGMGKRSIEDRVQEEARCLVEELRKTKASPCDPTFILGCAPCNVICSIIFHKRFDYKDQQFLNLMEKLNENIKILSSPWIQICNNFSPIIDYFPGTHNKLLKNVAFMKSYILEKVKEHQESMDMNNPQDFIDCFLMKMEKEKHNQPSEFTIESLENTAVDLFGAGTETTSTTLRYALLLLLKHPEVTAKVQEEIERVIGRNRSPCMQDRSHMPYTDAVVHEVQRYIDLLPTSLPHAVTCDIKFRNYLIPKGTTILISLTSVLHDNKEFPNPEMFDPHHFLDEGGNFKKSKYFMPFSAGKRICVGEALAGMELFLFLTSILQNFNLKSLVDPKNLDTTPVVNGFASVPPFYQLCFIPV
Procedure, shortened: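 Luminescence, after 20 min with luciferin detection reagent, reflected CYP2C9 turnover during a 1 h NADPH-driven reaction at 37C. Enzyme-substrate mix contained 0.4% bovine serum albumin and was preincubated with compound 10 min at room temperature.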

[15] = qHTS to identify inhibitors of the type 1 interferon - major histocompatibility complex class I in skeletal muscle: primary screen against the NCATS Mechanism Interrogation Plate v5.0 (MIPE) Libary (AID 1347411);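 also: plate controls were vehicle for no effect and reference inhibitor for full effect; nearly all actives have a fitted effect of over 65% in size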
Procedure, shortened: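 Immortalized human myoblasts (C25cl48) with HiBit knocked into endogenous HLA-B*08:01 were stimulated with 4 ng/ml IFN-beta and given compounds in 11-point 1:3 titration from 46 uM. After 24 h at 37 C, lytic HiBiT luminescence was read.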

[16] = Primary qHTS for small molecule stabilizers of the endoplasmic reticulum resident proteome: Secreted ER Calcium Modulated Protein (SERCaMP) assay (AID 1508630); also: % is scaled to controls: 0 for no effect and ±100 for the full control effect
Procedure, shortened: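 GLuc-SERCaMP-expressing SH-SY5Y cells, pretreated 16 h with compound, are challenged with thapsigargin to empty ER calcium stores; after 4 h, coelenterazine is added directly to the medium and luminescence is imaged.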

[17] = Confirmatory qHTS for small molecule stabilizers of the endoplasmic reticulum resident proteome: Secreted ER Calcium Modulated Protein (SERCaMP) assay (AID 1508628); also: nearly all actives have a fitted effect of over 40% in size; also: potency is read from the fitted curve at half-maximal effect
Procedure, shortened: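 SH-SY5Y cells stably expressing GLuc-SERCaMP, treated 16 h with compound (primary 1.53, 7.67, 38.3 uM; confirmation 11 concentrations, up to 76.6 uM), then 100 nM thapsigargin for 4 h. Secreted Gaussia luciferase in medium read by coelenterazine luminescence.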

[18] = Cell Viability qHTS for small molecule stabilizers of the endoplasmic reticulum resident proteome (AID 1508629); conditions: cell viability counter-screen, 100 nM thapsigargin for final 4 h
[19] = Counterscreen qHTS for small molecule stabilizers of the endoplasmic reticulum resident proteome: GLuc-NoTag assay (AID 1508627);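 also: SH-SY5Y cells given compound then 100 nM thapsigargin to empty ER calcium; series mostly up to about 76 µM; 0% = thapsigargin alone and -100% = DMSO vehicle control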
Procedure, shortened: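 Luminescence of Gaussia luciferase secreted into the medium (coelenterazine, 0.07x final, unlysed cells) was the read-out. Human SH-SY5Y neuroblastoma cells constitutively secreting untagged GLuc received compound for 19 h, then 100 nM thapsigargin for 4 h.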

C[C@@H]1O[C@@H](OC[C@H]2O[C@@H](Oc3c(-c4ccc(O)c(O)c4)oc4cc(O)cc(O)c4c3=O)[C@H](O)[C@@H](O)[C@@H]2O)[C@H](O)[C@H](O)[C@H]1O
inactive: outcome [1] | outcome [2] | outcome [3] | outcome [4] | outcome [5] | outcome [6] | outcome [7] | outcome [8] | outcome [9] | outcome [10] | outcome [11] | Potency [12] | Potency [13] | Potency [14]

O=C(O)/C=C/c1ccc(Cn2ccnc2)cc1
inactive: outcome [7] | outcome [15] | outcome [8] | outcome [9] | outcome [10] | outcome [11] | Potency [12] | Potency [13]

O=c1[nH]c(=O)n([C@H]2C[C@H](O)[C@@H](CO)O2)cc1I
inactive: outcome [7] | outcome [15] | outcome [8] | outcome [9] | outcome [10] | outcome [11] | outcome [16] | Potency [12] | Potency [13] | Potency [14]

CCN(CC)CC1CCCCN1CC(=O)N1c2ccccc2C(=O)Nc2cccnc21 (configuration not stated)
inactive: outcome [7] | outcome [8] | outcome [9] | outcome [10] | outcome [11] | outcome [16] | Potency [12] | Potency [13]

CC(C)(C)C(=O)OCOC(=O)[C@@H]1N2C(=O)[C@@H](NC(=O)[C@H](N)c3ccccc3)[C@H]2SC1(C)C
inactive: outcome [7] | outcome [8] | outcome [9] | outcome [10] | outcome [11] | outcome [16] | Potency [12] | Potency [13]

Cc1onc(-c2ccccc2)c1-c1ccc(S(N)(=O)=O)cc1
inactive: outcome [7] | outcome [15] | outcome [9] | outcome [10] | outcome [16] | Potency [12]

CNCc1ccccc1
inactive: outcome [7] | outcome [8] | outcome [9] | outcome [10] | outcome [11] | outcome [16] | Potency [12] | Potency [14]
active: Potency [13] 11 µM

C/C=C/C(=O)N(CC)c1ccccc1C
inactive: outcome [7] | outcome [15] | outcome [8] | outcome [9] | outcome [10] | outcome [11] | Potency [12] | Potency [13] | Potency [14]

CN(C(=O)c1c(O)c2ccccc2n(C)c1=O)c1ccccc1
inactive: outcome [7] | outcome [15] | outcome [8] | outcome [9] | outcome [10] | outcome [11] | Potency [12] | Potency [13] | Potency [14]

CCOc1ccccc1O[C@H](c1ccccc1)[C@H]1CNCCO1
active: Potency [17] 22.4 µM
inactive: outcome [7] | outcome [8] | outcome [9] | outcome [10] | outcome [11] | max response [18] 9.87% | Potency [12] | Potency [14]

CC(=O)OC[C@H]1O[C@@](COC(C)=O)(O[C@H]2O[C@H](COC(C)=O)[C@@H](OC(C)=O)[C@H](OC(C)=O)[C@H]2OC(C)=O)[C@@H](OC(C)=O)[C@@H]1OC(C)=O
inactive: outcome [7] | outcome [8] | outcome [9] | outcome [10] | outcome [11] | outcome [16] | Potency [12] | Potency [13]

CCCC(O)C(CC)CO (configuration not stated)
inactive: outcome [7] | outcome [8] | outcome [9] | outcome [10] | outcome [11] | outcome [19] | Potency [17] | max response [18] 29.3% | Potency [12] | Potency [13] | Potency [14]

C[C@@H](N)C(=O)O
inactive: outcome [7] | outcome [8] | outcome [9] | outcome [10] | outcome [11] | outcome [16] | Potency [12] | Potency [13] | Potency [14]

CCCCCCCCCCCCCCCCN
inactive: outcome [7] | outcome [8] | outcome [9] | outcome [10] | outcome [11] | outcome [16] | Potency [12] | Potency [13] | Potency [14]

C[C@@H](c1ncncc1F)C(O)(Cn1cncn1)c1ccc(F)cc1F (some centres not stated)
inactive: outcome [7] | outcome [8] | outcome [9] | outcome [10] | outcome [11] | Potency [12] | Potency [13]

CC(=O)[C@@]1(O)CC[C@H]2[C@@H]3C[C@H](C)C4=CC(=O)C=C[C@]4(C)[C@@]3(F)[C@@H](O)C[C@@]21C
active: Potency [14] 4.36 µM
inactive: outcome [7] | outcome [8] | outcome [9] | outcome [10] | outcome [11] | outcome [16] | Potency [12] | Potency [13]

CC(C)C[C@@H](N)C(=O)O
inactive: outcome [7] | outcome [8] | outcome [9] | outcome [10] | outcome [11] | Potency [12]

CC(=O)N(CC(O)CO)c1c(I)c(C(=O)NCC(O)CO)c(I)c(C(=O)NCC(O)CO)c1I (configuration not stated)
inactive: outcome [7] | outcome [8] | outcome [9] | outcome [10] | outcome [11] | Potency [12] | Potency [13]

C[N+](C)(C)CC(O)CC(=O)[O-] (configuration not stated)
inactive: outcome [7] | outcome [8] | outcome [9] | outcome [10] | outcome [11] | outcome [16] | Potency [12] | Potency [13] | Potency [14]

CCCOC(=O)c1ccc(N)cc1
inactive: outcome [7] | outcome [8] | outcome [9] | outcome [10] | outcome [11] | Potency [12] | Potency [13]

CC(=O)SC[C@@H](Cc1ccccc1)C(=O)NCC(=O)OCc1ccccc1
inactive: outcome [7] | outcome [8] | outcome [9] | outcome [10] | outcome [11] | Potency [12]
active: Potency [13] 6.17 µM | Potency [14] 1.23 µM

CCCCCCCC(=O)OCC(COC(=O)CCCCCCC)OC(=O)CCCCCCC
inactive: outcome [7] | outcome [8] | outcome [9] | outcome [10] | outcome [11] | outcome [16] | Potency [12] | Potency [13] | Potency [14]

O=c1[nH]c2cc(C(F)(F)F)c(N3CCOCC3)cc2n(CP(=O)(O)O)c1=O
inactive: outcome [7] | outcome [8] | outcome [9] | outcome [10] | outcome [11] | outcome [16] | Potency [12] | Potency [13] | Potency [14]

CN1C(=O)CC(c2ccccc2)C1=O (configuration not stated)
inactive: outcome [7] | outcome [8] | outcome [9] | outcome [10] | outcome [11] | outcome [16] | Potency [12] | Potency [13] | Potency [14]
